# According to PubChem BioAssay:
# Where “and” joins values, the source holds several entries; their conditions need not be identical. Identical values can stand only once. Calls of active or inactive are those of the source.
# Assays:
# [1] = system: Plasmodium falciparum Sir2 (PF13_0152, Sir2A); assay: pfSir2 binders on small-molecule microarrays, primary screen, biochemical, small-molecule microarray, 635 nm fluorescence (AID 1098); conditions: small-molecule microarray binding, fluorescence 635 nm; higher = more signal;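 also: score merges spot fluorescence intensity with its signal-to-noise ratio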
# [2] = small-molecule microarray binders of probe aDKK1, primary screen, biochemical, biotinylated probe, 635/667 nm fluorescence (AID 1099); conditions: higher = more signal;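 also: score merges 667nm spot fluorescence with signal to noise across triplicate slides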
# [3] = small-molecule microarray binders of probe aCHRDL2, primary screen, biochemical, biotinylated probe, 635/667 nm fluorescence (AID 1100); conditions: higher = more signal
# [4] = splicing luciferase reporter signal modulators, primary screen, spliceosome inhibition project, cell-based, HEK293, splice +/- reporter (AID 1101); conditions: luminescence, 24 h, higher = more signal, called active from +8 up or from −8 down;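 also: HEK293 cells carrying a splicing-competent luciferase reporter gene; test concentration not given here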
# [5] = target: Fibroblast growth factor 10 (Homo sapiens) (UniProt O15520); assay: FGF10 binders on small-molecule microarrays, primary screen, biochemical, small-molecule microarray, 635 nm fluorescence (AID 1102); conditions: FGF10 binding, fluorescence 635 nm, higher = more signal
# Chain of Fibroblast growth factor 10 (Homo sapiens) (O15520 whole entry, looked up): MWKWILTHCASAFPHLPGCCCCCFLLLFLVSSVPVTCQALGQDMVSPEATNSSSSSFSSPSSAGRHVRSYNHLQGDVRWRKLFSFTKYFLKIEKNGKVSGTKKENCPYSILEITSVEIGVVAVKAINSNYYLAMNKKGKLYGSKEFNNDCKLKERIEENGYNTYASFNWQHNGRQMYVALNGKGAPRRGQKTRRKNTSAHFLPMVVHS
# [6] = system: glycogen synthase kinase-3 (GSK3A per assay name; protocol says GSK3B); assay: GSK3 binders on small-molecule microarrays, primary screen, biochemical, small-molecule microarray, 635 nm fluorescence, GSK3A (AID 1103); conditions: small-molecule microarray binding, fluorescence 635 nm; higher = more signal; also: the record names both GSK3A and GSK3B
# [7] = target: Epidermal growth factor receptor (Homo sapiens) (UniProt P00533); assay: EGFR binders on small-molecule microarrays, primary screen, biochemical, small-molecule microarray, 635 nm fluorescence (AID 1104); conditions: EGFR binding, higher = more signal;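 also: score merges 667 nm emission intensity with spot signal to noise over triplicate slides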
# Chain of Epidermal growth factor receptor (Homo sapiens) (P00533 whole entry, looked up): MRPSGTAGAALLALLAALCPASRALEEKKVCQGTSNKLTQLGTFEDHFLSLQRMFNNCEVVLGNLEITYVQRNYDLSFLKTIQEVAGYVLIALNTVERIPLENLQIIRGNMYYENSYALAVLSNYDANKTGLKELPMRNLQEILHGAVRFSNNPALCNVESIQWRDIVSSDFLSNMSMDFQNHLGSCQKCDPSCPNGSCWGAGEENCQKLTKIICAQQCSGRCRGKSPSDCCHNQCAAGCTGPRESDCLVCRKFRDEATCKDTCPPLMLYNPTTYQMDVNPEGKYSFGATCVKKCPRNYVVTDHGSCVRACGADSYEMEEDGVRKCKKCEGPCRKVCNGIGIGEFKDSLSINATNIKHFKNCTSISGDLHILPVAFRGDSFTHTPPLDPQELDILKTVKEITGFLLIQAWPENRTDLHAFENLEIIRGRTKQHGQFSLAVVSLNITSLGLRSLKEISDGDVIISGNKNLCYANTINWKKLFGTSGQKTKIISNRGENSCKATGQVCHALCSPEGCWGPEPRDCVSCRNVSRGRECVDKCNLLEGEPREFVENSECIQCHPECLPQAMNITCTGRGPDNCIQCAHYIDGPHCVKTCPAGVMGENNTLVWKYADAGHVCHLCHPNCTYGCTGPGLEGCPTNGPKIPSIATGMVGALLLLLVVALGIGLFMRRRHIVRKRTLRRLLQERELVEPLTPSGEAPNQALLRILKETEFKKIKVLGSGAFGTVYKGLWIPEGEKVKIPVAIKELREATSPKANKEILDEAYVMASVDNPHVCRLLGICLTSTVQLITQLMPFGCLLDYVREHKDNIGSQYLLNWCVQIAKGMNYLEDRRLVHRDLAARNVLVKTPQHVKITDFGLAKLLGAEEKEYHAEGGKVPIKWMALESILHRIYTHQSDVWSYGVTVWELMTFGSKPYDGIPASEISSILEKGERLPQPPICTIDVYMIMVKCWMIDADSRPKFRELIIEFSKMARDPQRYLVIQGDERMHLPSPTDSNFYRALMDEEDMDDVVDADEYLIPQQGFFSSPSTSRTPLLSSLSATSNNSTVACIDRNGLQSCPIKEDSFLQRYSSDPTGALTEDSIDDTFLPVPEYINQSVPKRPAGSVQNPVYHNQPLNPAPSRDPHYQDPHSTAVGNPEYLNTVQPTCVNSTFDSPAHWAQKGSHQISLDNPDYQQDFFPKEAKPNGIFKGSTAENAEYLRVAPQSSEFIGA
# [8] = target: Follistatin-related protein 3 (Homo sapiens) (UniProt O95633); assay: FSTL3 binders on small-molecule microarrays, primary screen, biochemical, small-molecule microarray, 635 nm fluorescence (AID 1105); conditions: FSTL3 binding, higher = more signal;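 also: score merges emission near 667 nm and signal to noise per printed spot across three slides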
# Chain of Follistatin-related protein 3 (Homo sapiens) (O95633 whole entry, looked up): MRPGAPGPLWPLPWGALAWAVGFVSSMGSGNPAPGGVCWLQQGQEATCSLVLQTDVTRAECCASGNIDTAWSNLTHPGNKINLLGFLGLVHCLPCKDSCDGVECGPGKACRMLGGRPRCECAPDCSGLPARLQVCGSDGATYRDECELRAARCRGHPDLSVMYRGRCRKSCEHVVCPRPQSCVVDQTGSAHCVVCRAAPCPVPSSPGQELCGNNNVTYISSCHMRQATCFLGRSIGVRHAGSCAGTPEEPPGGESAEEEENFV
# [9] = target: Dickkopf-related protein 1 (Homo sapiens) (UniProt O94907); assay: DKK1 binders on small-molecule microarrays, primary screen, biochemical, small-molecule microarray, 635 nm fluorescence scan (AID 1106); conditions: DKK1 binding, higher = more signal;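 also: score merges emission near 667 nm with signal to noise over three replicate slides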
# Chain of Dickkopf-related protein 1 (Homo sapiens) (O94907 whole entry, looked up): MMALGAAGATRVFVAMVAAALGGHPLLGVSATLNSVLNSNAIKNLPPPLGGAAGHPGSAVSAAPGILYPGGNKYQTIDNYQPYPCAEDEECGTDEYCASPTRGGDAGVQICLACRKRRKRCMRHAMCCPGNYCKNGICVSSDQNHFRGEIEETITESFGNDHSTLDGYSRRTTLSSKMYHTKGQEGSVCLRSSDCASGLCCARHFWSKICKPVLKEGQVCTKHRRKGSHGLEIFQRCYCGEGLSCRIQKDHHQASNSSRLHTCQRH
# [10] = system: Inhibin beta A chain (activin A); assay: INHBA (activin A) binders on microarrays, primary screen, biochemical, small-molecule microarray, 635 nm fluorescence scan (AID 1107); conditions: small-molecule microarray binding, higher = more signal;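 also: mouse activin A protein probed at 4.33 µg/mL on printed slides; score merges bound-protein fluorescence near 667 nm with spot signal-to-noise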
# [11] = system: Human papillomavirus type 1a protein E7 (residues 44-93); assay: HPV1a E7 fragment binders on microarrays, primary screen, biochemical, small-molecule microarray, residues 44-93, 635 nm fluorescence (AID 1108); conditions: small-molecule microarray binding, fluorescence 635 nm; higher = more signal;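 also: E7 fragment applied at 1 µg/mL in TBST for 1 h at 4 C; score combines spot fluorescence with its signal to noise ratio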
# [12] = modulators of HCV replicon luciferase signal, primary screen, HCV replication inhibitor project, Huh7 cells, luciferase reporter (AID 1109); conditions: 48 h, higher = more signal;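 also: huh7 hepatoma cells harbouring a luciferase neomycin HCV replicon reporter; luciferase luminescence as measure of HCV replicon replication; test concentration not given here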
# [13] = target: Left-right determination factor 2 (Homo sapiens) (UniProt O00292); assay: LEFTY2 binders on small-molecule microarrays, primary screen, biochemical, small-molecule microarray, 635 nm fluorescence scan (AID 1110); conditions: LEFTY2 binding, higher = more signal
# Chain of Left-right determination factor 2 (Homo sapiens) (O00292 whole entry, looked up): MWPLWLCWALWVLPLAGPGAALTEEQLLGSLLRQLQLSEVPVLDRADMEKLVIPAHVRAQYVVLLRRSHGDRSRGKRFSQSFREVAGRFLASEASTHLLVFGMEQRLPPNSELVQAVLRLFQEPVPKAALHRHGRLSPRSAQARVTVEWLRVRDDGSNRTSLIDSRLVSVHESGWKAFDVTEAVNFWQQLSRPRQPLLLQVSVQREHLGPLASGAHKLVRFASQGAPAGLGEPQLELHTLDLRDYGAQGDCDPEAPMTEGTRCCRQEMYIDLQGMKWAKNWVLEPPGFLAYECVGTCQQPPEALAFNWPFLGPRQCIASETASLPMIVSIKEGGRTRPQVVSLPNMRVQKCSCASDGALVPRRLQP
# [14] = target: Calmodulin-1 (Homo sapiens) (UniProt P0DP23); assay: CALM1 binders on microarrays, EGTA buffer, profiling panel, biochemical, small-molecule microarray, Cy5-labelled CALM1 (AID 1111); conditions: Cy5-CALM1 binding fluorescence, higher = more signal;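 also: labelled calmodulin applied in Tris saline Tween buffer holding calcium plus EGTA and DTT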
# [15] = target: Calmodulin-1 (Homo sapiens) (UniProt P0DP23); assay: calcium-bound CALM1 binders on microarrays, profiling panel, artefact control for SMM control-protein annotation, biochemical, small-molecule microarray, Cy5-labelled CALM1, plus calcium (AID 1112); conditions: Cy5-CALM1 binding fluorescence, higher = more signal;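 also: score merges spot fluorescence with signal to noise from triplicate slides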
# [16] = small-molecule microarray binders of probe aWnt5a, primary screen, biochemical, biotinylated probe, 635/667 nm fluorescence (AID 1113); conditions: higher = more signal;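 also: score merges 667 nm fluorescence intensity with signal-to-noise per printed feature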
# [17] = small-molecule microarray binders of probe aShh, primary screen, biochemical, biotinylated probe, 635/667 nm fluorescence (AID 1114); conditions: higher = more signal;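 also: probe is biotin-labelled aShh protein from a stem cell growth factor screen; measures binding of labelled protein to compounds printed on the slide; score merges feature fluorescence at 667 nm with signal-to-noise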
# [18] = small-molecule microarray binders of probe aNog, primary screen, biochemical, biotinylated probe, 635/667 nm fluorescence (AID 1115); conditions: higher = more signal;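 also: probe is biotinylated aNog protein used at 0.15 µg/mL for 1 h at 4 C; z-score combines 667 nm fluorescence of each spot with its signal to noise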
# [19] = target: Torsin-1A-interacting protein 1 (Homo sapiens) (UniProt Q5JTV8); assay: LAP1 binders from COS7 cell lysate, primary screen, small-molecule microarray, 635/667 nm fluorescence (AID 1116); conditions: COS7-hLAP1 lysate binding, 635 nm fluorescence, higher = more signal
# Chain of Torsin-1A-interacting protein 1 (Homo sapiens) (Q5JTV8 whole entry, looked up): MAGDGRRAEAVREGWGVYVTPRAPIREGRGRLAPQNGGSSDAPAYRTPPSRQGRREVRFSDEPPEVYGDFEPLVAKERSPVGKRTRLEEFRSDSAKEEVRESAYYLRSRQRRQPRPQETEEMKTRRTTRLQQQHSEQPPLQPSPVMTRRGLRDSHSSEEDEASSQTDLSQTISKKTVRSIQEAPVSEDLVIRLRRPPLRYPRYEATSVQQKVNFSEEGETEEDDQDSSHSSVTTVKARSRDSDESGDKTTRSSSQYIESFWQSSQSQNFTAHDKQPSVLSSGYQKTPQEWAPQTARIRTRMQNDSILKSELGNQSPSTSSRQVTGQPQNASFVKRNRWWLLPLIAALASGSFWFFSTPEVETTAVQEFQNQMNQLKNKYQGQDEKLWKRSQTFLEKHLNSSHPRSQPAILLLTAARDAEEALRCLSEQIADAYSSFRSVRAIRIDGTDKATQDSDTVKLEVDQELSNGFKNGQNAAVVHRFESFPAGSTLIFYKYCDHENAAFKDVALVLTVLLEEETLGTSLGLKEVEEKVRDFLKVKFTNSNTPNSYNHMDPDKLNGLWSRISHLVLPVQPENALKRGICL
# [20] = target: Alpha-bungarotoxin (Bungarus multicinctus) (UniProt P60615); assay: alpha-bungarotoxin binders on microarray, profiling panel, artefact control for SMM control protein annotation, biochemical, small-molecule microarray, Alexa647 label, 635/667 nm fluorescence (AID 1117); conditions: alpha-BTX-A647 binding fluorescence, higher = more signal
# Chain of Alpha-bungarotoxin (Bungarus multicinctus) (P60615 whole entry, looked up): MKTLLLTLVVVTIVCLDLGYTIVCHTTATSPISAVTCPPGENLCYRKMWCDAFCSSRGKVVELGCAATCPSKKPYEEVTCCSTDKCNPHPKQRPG
SMILES,composite z-score [1],composite z-score [2],composite z-score [3],z-score [4],composite z-score [5],composite z-score [6],composite z-score [7],composite z-score [8],composite z-score [9],composite z-score [10],composite z-score [11],z-score [12],composite z-score [13],composite z-score [14],composite z-score [15],composite z-score [16],composite z-score [17],composite z-score [18],composite z-score [19],composite z-score [20]
Cc1ccc(S(=O)(=O)N[C@H]2COC(=O)[C@@H](Cc3ccccc3)NC(=O)[C@@H](C)COC(=O)CC=C[C@@H]2C)cc1,-0.218 and 0.304,-0.483 and -0.332,-0.803 and -0.645,0.565 (inactive) and -0.0193 (inactive),0.117 and 0.435,-0.0808 and -0.0049,0.513 and 0.282,0.87 and 0.533,0.871 and 0.895,0.657 and 0.0736,-1.28 and 0.123,1.41 and -1.89,0.839 and 0.546,-0.233 and -0.354,-0.372 and -0.879,-0.1 and -0.0912,0.0494 and -0.138,-0.122 and -0.038,0.15 and -0.0849,0.423 and -0.1
CCOC(=O)C[C@H]1[C@H](OC(=O)c2ccccc2-c2ccccc2)[C@@H](NC(=O)c2ccccc2)c2cc(OCCCO)ccc2N1C(=O)c1ccc2ccccc2n1,-0.134 and 0.522,0.298 and -0.106,0.229 and 0.0414,-0.0583 (inactive) and -0.0708 (inactive),0.97 and 0.586,0.612 and 0.576,0.284 and 0.207,0.47 and 0.8,0.452 and 0.19,0.227 and 0.981,0.288 and 1.08,-1.19 and -0.583,0.668 and 0.619,-0.118 and 1.47,-0.148 and 0.227,0.0324 and -0.108,-0.2 and 0.0078,-0.122 and 0.386,0.491 and 0.364,0.328 and 0.833
CO[C@H]1COC(=O)CC=C[C@H](C)[C@H](OC)COC(=O)[C@@H](C)COC(=O)CC=C[C@@H]1C,0.402 and 0.0429,-0.629 and -0.472,-1.1 and -1.05,-0.0265 (inactive) and -0.282 (inactive),0.415 and 0.242,0.594 and 0.65,0.752 and 0.715,0.969 and 0.59,1.23 and 0.743,1.02 and 0.17,0.25 and -0.333,0.228 and 0.343,0.953 and 0.546,-1.51 and -1.76,-1.68 and -2.71,-0.0172 and -0.147,-0.304 and 0.0899,-0.194 and -0.176,0.123 and -0.771,-0.683 and -0.62
COc1ccc(COC(=O)NN=C2C[C@@H](O)[C@@H](O)[C@@H]3[C@@H]4C(=O)N(C(C)(C)C)C(=O)[C@@H]4CC[C@H]23)cc1,0.871,-0.325,-0.25,-0.544 (inactive),0.589,0.241,-0.0313,0.121,-0.116,-0.786,1.01,-0.167,0.0311,-0.0989,-0.143,-0.1,0.0469,-0.242,0.677,0.7
C=CCN(C(=O)C1N(c2c(Cl)cccc2CO)C(=O)C2C(C(=O)O)C3C=CC21O3)c1ccc(OC)cc1 (stereo not given),1.51 and -0.251,-0.0248 and -0.257,0.804 and 0.73,-1.1 (inactive) and -0.88 (inactive),-1.56 and -2.01,-1.29 and -0.754,-1.86 and -2.26,-1.4 and -2.14,-1.99 and -2.35,-1.12 and -3.24,-0.716 and -1.82,-1.14 and -0.0856,-2.79 and -1.79,-0.746 and -0.798,-0.0974 and 0.407,-0.355 and -0.242,-0.487 and -0.336,-0.218 and -0.24,-0.809 and -0.822,-0.64 and -2.45
